This is a sample that favours compounds with a hit; in the whole collection about 3.2% have one here.
CHT block – inhibitors of human choline transporter CHT. AID 488975, 2010. CHT-expressing cells, membrane potential dye, choline response; stronger effect = lower value. 310,000 tested, 0.86% active. B-score at 10 µM;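 active means B-score over 3 SD under the library average, and starting fluorescence ratio not unusually high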;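 further: choline stimulus applied at its EC90 after an EC20 pre-addition; B-score computed on integrated fluorescence ratio after choline addition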
TMEM16A act – TMEM16A chloride channel activators or potentiators, primary screen, cell-based, HTS; Anoctamin-1 (Mus musculus), Q8BHY3; HEK293 TMEM16A/YFP-H148Q/I152L, iodide quench fluorescence; stronger effect = lower value; B-score at 10 µM; 340,000 tested, 0.3% active; AID 623877, 2012;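 active means fluorescence-ratio B-score plate-corrected deviation score at least 3 library SD below zero, with starting fluorescence score within 5 deviations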;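 further: channel opened by trigger with iodide after compound preincubation; score built on the fluorescence ratio of max minus min over baseline; more negative score means more quench and so TMEM16A activation or potentiation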
Kir21 block – inhibitors of mouse Kir2.1 inward-rectifier potassium channel; HEK293-Kir2.1, FluxOR thallium flux fluorescence; stronger effect = lower value; B-score at 10 µM; 310,000 tested, 0.85% active; AID 1672, 2009; Inward rectifier potassium channel 2 (Mus musculus), P35561;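 active means fluorescence ratio B-score at or below minus 3 SD of library scores, with starting-brightness B-score within 2 SD, cut at about -4.2 in these data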;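 further: channel flux triggered by added potassium and thallium sulfate stimulus; B-score of peak minus minimum fluorescence over baseline after thallium stimulus; more negative B-score means stronger Kir2.1 block with less thallium influx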
TMEM16A inh – TMEM16A chloride channel inhibitors, primary screen, cell-based, HTS; HEK293 TMEM16A/YFP iodide influx fluorescence, ionomycin; normalized B-score (activity score, 25-100; higher = stronger inhibition) at 10 µM; 310,000 tested, 1.2% active; AID 588511, 2011;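 active means ratio plate-corrected score three or more library SD toward inhibition, starting fluorescence score within five deviations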;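 further: score derived from kinetic fluorescence span divided by baseline fluorescence per well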
CHT PAM – CHT positive allosteric modulators, primary screen, cell-based, membrane potential dye, choline EC20; High affinity choline transporter 1 (Homo sapiens), Q9GZV3; CHT-expressing cells; stronger effect = higher value; LV-AA mutant CHT in HEK293 cells; B-score at 10 µM; 310,000 tested, 0.49% active; AID 488977, 2010;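 active means initial fluorescence not abnormally high and integrated response B-score, plate-corrected, over 3 SD above library mean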
Rce1 inhib – yeast Rce1p protease inhibitors, primary screen, biochemical, fluorescence, cell-free homogeneous | CAAX prenyl protease 2 (Saccharomyces cerevisiae (strain ATCC 204508 / S288c)), Q03530 | yeast membranes, quenched prenylated peptide cleavage fluorescence | calls only | 290,000 tested, 0.27% active | AID 2563, 2010;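 active means fall in fluorescence gain of 50% or more versus controls, with final raw signal at or below 3038400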
CHT block conf – CHT inhibitors, confirmation, cell-based, membrane potential dye, duplicate. AID 493221, 2011. CHT activity remaining % of control (stronger effect = lower value), % at 10 µM. CHT-expressing cells, choline membrane potential dye; LV-to-AA substituted CHT, HEK293 cells. shares compounds with CHT block. 2,400 tested, 70% active;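 active means choline transporter activity left, mean of duplicates at 10 µM, below buffer-only control mean minus 3 SD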;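 further: depolarization triggered by choline at its EC90 following an EC20 pre-addition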
HEK293 CHT ctr – membrane potential effects in parental HEK293, counter-screen for CHT inhibitor project, cell-based, membrane potential dye. 2,400 tested, 4% active. membrane potential ratio readout (active if shifted either direction beyond buffer ±3SD; no single direction) at 10 µM. shares compounds with CHT block. choline response; active = decrease or increase beyond buffer ±3SD;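 further: parental cells lack the transporter so any hit is non-specific; ratio is peak minus trough fluorescence over baseline after EC90 choline challenge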
Each line names hits and unclear results; the compound was inactive in the other large screens (follow-up assays come after a bar, where shown).

CC(Nc1nc(-c2cccnc2)nc2ccccc12)c1ccc(F)cc1 (configuration not stated)	none
COc1cccc(NC(=O)COC(=O)C2CC(=O)N(c3ccc(C)cc3)C2)c1 (configuration not stated)	none (no result: CHT block, Kir21 block, TMEM16A inh, CHT PAM, Rce1 inhib)
O=C(CSc1nc2c(c(=O)n1-c1ccc(Cl)cc1)SCC2)N1CCCC1	CHT block -6.81 | CHT block conf inactive | HEK293 CHT ctr inactive
CC(OC(=O)C1CCN(c2ccc(C(F)(F)F)cn2)CC1)C(=O)NC1CCCCC1C (configuration not stated)	none (no result: CHT block, Kir21 block, TMEM16A inh, CHT PAM, Rce1 inhib)
O=C(Nc1cccc(C(F)(F)F)c1)C1CCN(S(=O)(=O)c2cccnc2)CC1	CHT block -5.37 | CHT block conf 55.2% | HEK293 CHT ctr inactive
Cc1ccc(CNC(=O)C2CC2c2ccccc2)cc1 (configuration not stated)	none
Cc1ccc(/C=C2\CCC3=C2OC(N)=C(C#N)C3c2ccc(C)cc2)cc1 (configuration not stated)	none
CCc1nnc(NC(=O)c2nc(S(=O)(=O)Cc3cccc(C)c3)ncc2Cl)s1	CHT block -6.1 | CHT block conf 30.3% | HEK293 CHT ctr inactive
Cc1c(C#N)c(NC(=O)CCl)n(Cc2cccs2)c1C	CHT block -6.13 | CHT block conf inactive | HEK293 CHT ctr inactive
COc1ccccc1OCc1ccc(C(=O)NC(C)(C)C)o1	none
COc1ccccc1N(CC(=O)N1CCN(c2ccccc2)CC1)S(=O)(=O)c1ccc(C)cc1	none
Cc1cc(-c2ccccc2)n(-c2ccc(C(=O)N3CCN(c4ncccn4)CC3)cc2)n1	CHT block -6.43 | CHT block conf 70.6% | HEK293 CHT ctr inactive
CC(=O)N1c2ccc(S(=O)(=O)NCc3ccccc3Cl)cc2CC1C (configuration not stated)	CHT block -6.97 | CHT block conf 61.0% | HEK293 CHT ctr inactive
CCCCn1c(N)c(N(C)C(=O)c2ccc(Br)o2)c(=O)[nH]c1=O	none (no result: CHT block, Kir21 block, TMEM16A inh, CHT PAM, Rce1 inhib)
N#C/C(=C(/O)COc1ccccc1)c1nc2ccccc2s1	none
Cc1nnc(NCc2ccccc2)c2ccccc12	none
O=C1c2cccc(Cl)c2C(=O)c2c1cccc2N1CCCC1	none
CCCCc1cc(=O)oc2cc(O)cc(O)c12	CHT block -7.91, Rce1 inhib inconclusive | CHT block conf 39.8% | HEK293 CHT ctr inactive
CCOc1ccccc1N1CCN(C(=O)C(F)(F)F)CC1	CHT block -6.24 | CHT block conf inactive | HEK293 CHT ctr inactive
Clc1cccc(Cl)c1CNC1CCCC1	CHT block -5.5 | CHT block conf 11.0% | HEK293 CHT ctr -10.5
CN1CCN(c2nc(-c3ccc(C(C)(C)C)cc3)nc3ccccc23)CC1	none
OCC1OC(n2cnc3c(NC4CCCCC4)ncnc32)C(O)C1O (configuration not stated)	CHT block -5.52 | CHT block conf 41.2% | HEK293 CHT ctr inactive
O=C1CN(C(=O)COC(=O)c2ccccc2Br)c2ccccc2N1	none (no result: CHT block, Kir21 block, TMEM16A inh, CHT PAM, Rce1 inhib)
COc1cccc(CNC(=O)c2ccc(NC(=O)CC3SC(N4CCCC4)=NC3=O)cc2)c1 (configuration not stated)	none (no result: CHT block, Kir21 block, TMEM16A inh, CHT PAM, Rce1 inhib)
N#Cc1ccc(-c2nc3ccc(Br)cc3c(=O)n2O)cc1	none
NC(N)=Nc1nc(C2COc3ccccc3O2)cs1 (configuration not stated)	CHT block -8.76 (no result: Rce1 inhib) | CHT block conf 46.4% | HEK293 CHT ctr inactive
Cc1cccc(N2CCN(C(=O)COc3cc(=O)n(C)c4ccccc34)CC2)c1C	CHT block -13 | CHT block conf 31.4% | HEK293 CHT ctr inactive
Cc1ccc(-c2csc(NC(=O)c3cccc(C)c3)c2C(=O)O)cc1	CHT block -7.71 | CHT block conf 42.6% | HEK293 CHT ctr inactive
O=C(CN1C(=O)c2ccccc2C1=O)Oc1ccc(Cl)cc1	none
Cc1occc1C(=O)NNS(=O)(=O)c1ccc([N+](=O)[O-])cc1	CHT block -5.11 | CHT block conf 45.6% | HEK293 CHT ctr inactive
C=CCNc1nc2ccccc2nc1NS(=O)(=O)c1ccc(Br)cc1	CHT block -5.1, TMEM16A inh 25 (no result: TMEM16A act) | CHT block conf 69% | HEK293 CHT ctr inactive
O=C(COC(=O)c1cccs1)NCCc1ccc(F)cc1	none (no result: CHT block, Kir21 block, TMEM16A inh, CHT PAM, Rce1 inhib)
Cc1ccc(/C=C2/Sc3ccc(C(=O)NCc4ccccn4)cc3NC2=O)cc1	none
CSc1nc(Nc2ccc(Cl)cc2)c(C#N)c(=O)[nH]1	CHT block -6.1 | CHT block conf inactive | HEK293 CHT ctr inactive
O=C(Nc1cccnc1)c1ccc(COc2ccccc2Br)o1	CHT block -5.74 | CHT block conf 54.9% | HEK293 CHT ctr inactive
CC(C)Cc1csc(NC(=O)c2ccccc2Cl)c1C(=O)O	none
O=C1CCN(Cc2ccc(Br)cc2)CCN1[C@H](CO)Cc1ccccc1	none
COc1ccc(CN2CCN(C(C)C)C(CCO)C2)cc1Cn1cccn1 (configuration not stated)	CHT block -11.9 | CHT block conf 6.3% | HEK293 CHT ctr inactive
Cc1ccc[n+](CC(=O)c2ccc(Br)cc2)c1C	CHT block -9.71 | CHT block conf 39.2% | HEK293 CHT ctr inactive
Cc1ccc(S(=O)(=O)CC(O)COc2ccc(F)cc2Cl)cc1 (configuration not stated)	CHT block -6.6 | CHT block conf 54% | HEK293 CHT ctr inactive
COc1ccc([N+](=O)[O-])c(S(=O)(=O)c2ccc(Cl)cc2)n1	CHT block -6.59, Kir21 block -4.64 | CHT block conf 48.0% | HEK293 CHT ctr inactive
COc1ccc(-c2nc3cc([N+](=O)[O-])ccc3o2)cc1	CHT block -5.19 | CHT block conf inactive | HEK293 CHT ctr inactive
O=C(O)CN1C(=O)/C(=C\C(Br)=C\c2ccccc2)SC1=S	none
CC(C)(C)NC(=S)NCC1CC1	none
CCS(=O)(=O)C1=NSC2=NC(=O)/C(=C\c3ccc(OS(=O)(=O)c4ccccc4)c(OC)c3)C(=N)N21	CHT block -5.26 | CHT block conf 47.5% | HEK293 CHT ctr inactive
O=S(=O)(Nc1ccc(S(=O)(=O)N2CCCCCC2)cc1)c1cccs1	none
Oc1c(Br)cc(Br)cc1C=Nc1cccnc1	CHT block -7.85 | CHT block conf 61.6% | HEK293 CHT ctr inactive
O=S(=O)(c1cccs1)N1CCN(C/C=C/c2ccccc2)CC1	none (no result: Rce1 inhib)

From PubChem BioAssay
